Experimental findings from PubChem BioAssay (NCATS) are described below.

Results filed as inconclusive are left out. Where a call stands in place of a potency, no number is given. Active and inactive are the calls of the source. Calls come from the whole dose curve; as a rule, active = well fitted cell-killing curve with a large enough effect; inconclusive = small, poorly fitted or top-dose-only effect; inactive = flat fitted curve, though single readings scatter.

The test is described as follows: Cell Viability - Mesenchymal (AID 546).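 Note: cells exposed to compound for 40 hours before reading.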 The following applies: mesenchymal cells viability, qHTS; series mostly up to 91.7 µM. The source says:
NIH Chemical Genomics Center [NCGC]
NIH Molecular Libraries Screening Centers Network [MLSCN]
National Institutes of Environmental Health Sciences [NIEHS]
National Toxicology Program [NTP]
We have developed a 1536-well cell-based assay for quantitative high throughput screening (qHTS) against a number of cell lines to determine in vitro cytotoxicity of small molecules. This particular assay uses the kidney mesenchymal cell line which is derived from normal human renal glomeruli.
NCGC Assay Protocol Summary:
The CellTiter-Glo luminescent cell viability assay (Promega) is a homogeneous method to measure the number of viable cells in culture. The end point readout of this assay is based on quantitation of intracellular ATP, an indicator of metabolic activity, using the luciferase reaction. Luciferase catalyzes the oxidation of beetle Luciferin to oxyluciferin and light in the presence of ATP. The luminescent signal is proportional to amount of ATP present.
Using the CellTiter-Glo luminescent cell viability assay, the amount of cellular ATP was measured in the kidney mesenchymal cell line with complete culture medium following compound treatment for 40 hours. The assay was performed in opaque white Kalypsys 1536-well plates. In the screen, tamoxifen and doxorubicin were used as positive controls. Library compounds were measured for their ability to cause acute toxicity in the cell line, as reflected by a decrease in intracellular ATP levels, in a concentration-dependent manner. […] AC50 values were determined from concentration-response data modeled with the standard Hill equation.
qHTS protocol for CellTiter Glo kidney mesenchymal cells cellular assay
[Step] [Parameter] [Value] [Description]
1. Reagent; 5 uL; 1000 kidney mesenchymal cells/well
2. Time; 5 hr; 37 °C incubation
4. Controls; 23 nL; Tamoxifen 0.34 uM to 100 uM & Doxorubicin 0.02 nM to 100 uM
5. Time; 40 hr; 37 °C incubation
6. Reagent; 5 uL; CellTiter Glo reagent
7. Time; 20 min; Room Temperature
8. Detection; Luminescence; Viewlux plate reader
Keywords: cell viability, cytotoxicity, Kidney mesenchymal cell line, luminescence, NTPHTS, NTPHTS_NCGC, NIEHS, EPA, DSSTox, MLSMR, MLSCN, NIH Roadmap, qHTS, NCGC
Background: Quantitative high-throughput screening tests each substance at several concentrations.
For the molecule `CN1CSC(=S)N(C)C1`, the Potency entry is “inactive”. The result for `[O-][Cl+2]([O-])O` reads “inactive”; that for `CCCCCCCCCCCCCl`, “inactive”; that for `O=C(O)CCl`, “inactive”. The result for `CCOC(=O)CBr` reads “inactive”; that for `Nc1cc(Cl)cc(Cl)c1`, “inactive”; that for `Oc1cccc(Cl)c1`, “inactive”. In the case of `ClC=CCl`, the Potency entry is “inactive”. The result for `Oc1c(Cl)c(Cl)cc(Cl)c1Cl` reads “inactive”. On to `OC[P+](CO)(CO)CO`, for which the Potency entry was “inactive”.

`O=C(O)CBr`: the Potency result is “inactive”.

On to `CCCCOC(C)=O`, for which the Potency entry is “inactive”. The result for `Nc1c(Br)cc([N+](=O)[O-])cc1[N+](=O)[O-]` reads “inactive”; that for `C=CC(=O)OCCO`, “inactive”.

For the molecule `CSSC`, the Potency result was “inactive”. In the case of `O=[N+]([O-])c1ccc(Cl)cc1`, the Potency entry is “inactive”.

Take `Nc1cccc2ccccc12`: the Potency entry is “inactive”.

As for `Oc1ccc(Cl)c(Cl)c1Cl`, the Potency result is “inactive”.

As for `C1CC2OC2CC1C1CO1` (stereo not given), the Potency entry was “inactive”. The result for `Nc1ccc(-c2ccc(N)cc2)cc1` reads “inactive”; that for `Nc1ccc(-c2ccccc2)cc1`, “inactive”. Turning to `C=CCO`, the Potency entry is “inactive”. The result for `O=Cc1ccc(Cl)cc1Cl` reads “inactive”.

For the molecule `CC(C)(Cl)[N+](=O)[O-]`, the Potency entry is “inactive”. For `CCN(N=O)C(N)=O` the value was “inactive”; for `S=c1[nH]c2ccccc2[nH]1`, “inactive”; for `CCBr`, “inactive”. For `Clc1ccc(Cl)c(Cl)c1` the value was “inactive”. The result for `C/C=C/C=O` reads “inactive”; that for `COC(C)(C)C`, “inactive”; that for `Cc1cc(Cl)ccc1O`, “inactive”.

Regarding `COP(=S)(OC)SCn1nnc2ccccc2c1=O`, the Potency result is “inactive”. For `Nn1cnnc1` the value was “inactive”; for `Nc1ccc(Cl)c(Cl)c1`, “inactive”; for `ClCC(Cl)Cl`, “inactive”. With `COc1ccc(C=O)cc1`, the Potency result is “inactive”. Consider `BrC(Br)Br`, for which the Potency result was “inactive”. On to `O=[N+]([O-])c1cccc(CCl)c1`, for which the Potency entry is “inactive”.

Turning to `Oc1cc(Cl)c(Cl)c(Cl)c1Cl`, the Potency entry is “inactive”.

`CCCCC(=O)Cl`: the Potency entry was “inactive”.
